The full list was thinned out, with hits kept by preference.
Dicer processing – inhibitors of Dicer pre-microRNA processing, primary screen, biochemical, cat-ELCCA, chemiluminescence. cat-ELCCA pre-miR-21 Dicer processing; hits give high values. actives 6% (n = 47,000). z-score at 25 µM. Endoribonuclease Dicer (Homo sapiens), Q9UPY3. AID 1347074, 2019; in the data active = z-score above about 3, passing the limit was not always enough;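 also: plate controls were vehicle for no effect and no enzyme for full effect; higher signal means more uncleaved substrate so more Dicer inhibition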
The depositor's hits bear a star.

SMILES	Dicer processing
O=C(Nc1cc(C(F)(F)F)cc(C(F)(F)F)c1)Nc1ccc(CSc2ccc(Cl)cc2)o1	-0.18
O=C(Nc1ccccc1)N1c2ccccc2CCc2ccccc21	0.06
O=C(CSc1nnc(-c2ccc(O)cc2)o1)c1ccc(Cl)cc1	-2.91
O=S(=O)(NC1CCN(Cc2ccccc2)CC1)c1cccc(C(F)(F)F)c1	3.01*
COc1ccc(C2c3c(oc4ccccc4c3=O)C(=O)N2c2nnc(C(C)C)s2)cc1OC (centres undefined)	0.08
Oc1ccccc1C=NCC1CCC(CN=Cc2ccccc2O)CC1 (centres undefined)	-0.73
CCOC(=O)c1c(NC(C)=O)sc2c(O)c(Sc3ccccc3)ccc12	4.11*
O=C(O)c1nccnc1C(=O)NCc1csc2ccccc12	1.36
COc1ccc(OC)c(C2SCCN2S(=O)(=O)c2ccccc2)c1 (centres undefined)	2.22
Cn1c2c(c(=O)n(C)c1=O)CN(Cc1ccc(CN3CNc4c(c(=O)n(C)c(=O)n4C)C3)cc1)CN2	3.77*
CC(C)S(=O)(=O)c1csc(NC(=O)Nc2cc(Cl)ccc2Cl)c1Cl	5.35*
CCOC(=O)C1=C(O)C(=O)N(C2CCCCC2)C1	-0.9
CCOc1ccccc1C1Nc2ccccc2NC2=C1C(=O)CC(c1ccccc1)C2 (centres undefined)	0.83
O=S(=O)(c1ccccc1)c1ccc(S(=O)(=O)N2CCOCC2)s1	-0.55
CCOc1ccc2c(c1)C(=O)c1cc(OCC)ccc1-2	6.42
COc1ccc2c(c1)CCCN2C(=O)c1sc2ccccc2c1Cl	-1.13
CC1=C(C#N)C(c2ccc(OCc3ccccc3)cc2)C2=C(CCCC2=O)N1 (centres undefined)	0.73
Cc1nc(C(F)(F)F)nc(Sc2n[nH]c(-c3cc(Cl)cc(Cl)c3)n2)c1C	-0.61
COC(=O)c1c(NC(=O)c2nc3ncccn3n2)sc2c1CCCC2	2.44
Cn1c(=O)c(Nc2ccccc2)c2c3c(cccc31)C(=O)c1ccccc1-2	3.31*
FC(F)(F)c1cccc(NC(=S)Nc2cccc(C(F)(F)F)c2)c1	0.22
COCCN1C(=O)c2oc3ccc(F)cc3c(=O)c2C1c1cccc(O)c1 (centres undefined)	-0.64
Cc1ccc(C2Nn3c(C)nnc3SC2C(=O)Nc2cc(Cl)ccc2C)cc1 (centres undefined)	2.17
CCOC(=O)c1csc2c1CCCC2=O	-0.06
CC(C)NC(=O)c1nn2c(c1Cl)NC(c1ccc(Br)cc1)CC2C(F)(F)F (centres undefined)	-0.28
SMILES	Dicer processing
O=S(=O)(c1ccccc1)c1ccc(S(=O)(=O)N2CCN(C3c4ccccc4-c4ccccc43)CC2)s1	3.36*
CSC(SC)=C(C#N)C(=O)c1cccc(C(F)(F)F)c1	5.06*
Cc1nc(-c2ccccc2)nc2sc(C(=O)c3ccc(Cl)cc3)c(C)c12	-1.01
Cc1ccc(NS(=O)(=O)c2ccc(Cl)cc2)c(N)c1	2.84
COc1cccc(C2Nc3c(C)cc(C)cc3-c3cc(C)nn32)c1OC (centres undefined)	4.86*
Cc1ccc(S(=O)(=O)N/N=C/c2ccc3ccccc3c2O)cc1	3.25*
CN(C)c1cc(C(F)(F)F)cnc1/C(N)=N/O	1.5
Cc1c(Br)cc2nc3c(nc2c1C)CCCC3	1.03
CC(=O)Nc1ccc2nc(NC(C)=O)sc2c1	3.2*
O=C(Nc1cccc(S(=O)(=O)N2CCOCC2)c1)c1cc2sc3ccccc3c2s1	-0.66
COc1ccc(C2Oc3c(OC)cccc3C3CC(c4cc(OC)ccc4O)=NN32)cc1 (centres undefined)	0.44
COc1ccc(CN2CCN(Cc3ccc4c(c3)OCO4)CC2)c(OC)c1	0.19
O=S(=O)(NNc1c(Cl)cccc1Cl)c1cc(C(F)(F)F)cc(C(F)(F)F)c1	2.29
CC(=O)N=Nc1c(O)[nH]c2ccc(F)cc12	-1.6
CCCCCCCCO[C@@H]1O[C@H](CO)[C@@H](O)[C@H](O)[C@H]1O	-0.42
O=C1CC(S(=O)(=O)c2ccccc2)C(=O)N1c1cc(Cl)cc(Cl)c1 (centres undefined)	-0.04
Cc1ccc(-c2n[nH]c(=O)c3ccccc23)cc1S(=O)(=O)NC(C)(C)C	0.82
Cn1c(=O)c(C(=O)NCc2ccccn2)c(O)c2ccccc21	10.2*
CSc1nnc2c(n1)OC(c1ccc(C)o1)N(C(C)=O)c1ccccc1-2 (centres undefined)	-0.58
CSc1nc(N/C=C2\C(=O)c3sccc3N(C)S2(=O)=O)nc(C2CC2)n1	0.14
O=C(O)c1ccc(-n2nnnc2SCc2cccc(Br)c2)cc1	4.89*
Nc1[nH]nc2nc(-c3ccccc3)c3c(c12)CCC3	0.72
O=C1CCC(=O)N1CC(=O)N1c2ccccc2Sc2ccccc21	-0.22
COc1ccc(C2C(C(=O)OC(C)C)=C(C)Nc3nc4ccccc4n32)cc1OC (centres undefined)	0.71
O=C(Nc1nc(-c2ccc(F)c(F)c2)cs1)c1ccccc1	-0.63
Cc1ccc(N2C(=O)SC(Nc3ccc(C(=O)O)cc3)C2=O)cc1C (centres undefined)	1.3
COC(=O)c1c(NC(=O)COc2cccc(Cl)c2)sc2c1C(C(=O)OC)CC2 (centres undefined)	0.36
CCCc1cc(=O)n2c(-c3ccc(Cl)cc3)csc2n1	-0.19
NC(=O)C1CCN(C(=O)CN(CC(=O)N2CCC(C(N)=O)CC2)Cc2ccco2)CC1	0.68
